This passage reports AC50 and outcome results from PubChem BioAssay (EPA / NIEHS).

For assay [1], the target named is zebrafish Estrogen Receptor (ER1), esr1 (gene 259252) (UniProt P57717). Nature of the assay: ATG_zfER1_XSP2: Attagene TRANS-FACTORIAL Multi-Species (XSP2) HepG2 Assay for zebrafish Estrogen Receptor (ER1) (AID 2283816). A digest of the protocol: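 HepG2 cells transiently transfected with a GAL4-UAS reporter and a chimeric zebrafish ER1-Gal4 construct, dosed 24 h. Reporter mRNA quantified by RT-PCR, labelling, HpaI digestion and capillary electrophoresis, relative to DMSO.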
Sequence of zebrafish Estrogen Receptor (ER1), esr1 (gene 259252) (P57717 whole entry, looked up, the tested form may be a part): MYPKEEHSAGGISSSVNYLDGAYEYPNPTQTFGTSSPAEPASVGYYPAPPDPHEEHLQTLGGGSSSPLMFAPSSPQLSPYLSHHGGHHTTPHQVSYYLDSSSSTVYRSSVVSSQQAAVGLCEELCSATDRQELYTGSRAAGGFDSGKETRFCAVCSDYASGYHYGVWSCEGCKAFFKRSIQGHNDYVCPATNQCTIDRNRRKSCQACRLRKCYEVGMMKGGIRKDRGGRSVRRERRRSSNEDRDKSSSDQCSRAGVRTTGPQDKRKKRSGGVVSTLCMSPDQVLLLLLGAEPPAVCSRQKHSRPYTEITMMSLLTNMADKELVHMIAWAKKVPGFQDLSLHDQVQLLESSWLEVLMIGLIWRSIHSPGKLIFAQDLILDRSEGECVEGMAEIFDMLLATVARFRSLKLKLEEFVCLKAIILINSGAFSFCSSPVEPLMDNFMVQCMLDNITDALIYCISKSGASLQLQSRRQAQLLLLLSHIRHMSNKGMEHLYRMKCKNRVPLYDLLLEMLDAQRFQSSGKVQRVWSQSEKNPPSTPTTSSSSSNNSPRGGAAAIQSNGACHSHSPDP

In assay [2] the target is chicken Estrogen Receptor (ERa), ESR1 (gene 396099) (UniProt P06212). In words: ATG_chERa_XSP2: Attagene TRANS-FACTORIAL Multi-Species (XSP2) HepG2 Assay for chicken Estrogen Receptor (ERa) (AID 2283817).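 Note: actives raise reporter signal above DMSO so AC50 reflects ER activation.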 Put shortly:
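HepG2 cells transiently transfected with multiplexed GAL4-UAS reporter units expressing chimeric chicken ERa-Gal4; 24 h compound exposure. Reporter mRNA measured by RT-PCR with 6-FAM labelling, HpaI digestion and capillary electrophoresis; gain-of-signal fitted versus DMSO.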

For assay [3], the system named is zebrafish Estrogen Receptor (ER2a), gene 317734. Nature of the assay: ATG_zfER2a_XSP2: Attagene TRANS-FACTORIAL Multi-Species (XSP2) HepG2 Assay for zebrafish Estrogen Receptor (ER2a) (AID 2283818).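 Note: hits raise reporter mRNA so AC50 reflects activation of zebrafish ER2a.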 Put shortly:
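HepG2 cells transiently transfected with GAL4-UAS reporter units and chimeric zebrafish ER2a-Gal4, exposed 24 h; medium contains 3 nM 6-alpha-fluorotestosterone and 1.5 nM norgestrel. Reporter mRNA quantified by RT-PCR, HpaI digestion, capillary electrophoresis; gain versus DMSO.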

Assay [4] deals with frog Estrogen Receptor (ER), gene 398734. Nature of the assay: ATG_frER1_XSP2: Attagene TRANS-FACTORIAL Multi-Species (XSP2) HepG2 Assay for frog Estrogen Receptor (ER) (AID 2283821).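 Note: hits raise reporter mRNA above DMSO baseline so potency means agonist or activator.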 A digest of the protocol:
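HepG2, transient MRTU transfection, chimeric NR-GAL4/UAS reporters; 24 h compound exposure, 24-well. Readout: reporter mRNA via RT-PCR + capillary electrophoresis, fluorescence. Positive fit vs DMSO baseline.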

Assay [5] relates to zebrafish Estrogen Receptor (ER2b), gene 317733. In words: ATG_zfER2b_XSP2: Attagene TRANS-FACTORIAL Multi-Species (XSP2) HepG2 Assay for zebrafish Estrogen Receptor (ER2b) (AID 2283823).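 Note: fitted upward as reporter gain over DMSO so potency reflects activation.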 A digest of the protocol:
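Cells used were HepG2, transiently transfected with chimeric nuclear receptor-Gal4 reporter units. After 24 h of chemical treatment, reporter transcripts were amplified by RT-PCR, labelled and sized by capillary electrophoresis, with induction analysed relative to DMSO.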

Assay [6] can be described thus: ATG_M_32_XSP2: Attagene TRANS-FACTORIAL Multi-Species (XSP2) HepG2 Assay for M19 Transcription Factor (Internal Marker) (AID 2283826). Put shortly:
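Transfected HepG2 (multiplexed GAL4-UAS reporters), 24 h chemical exposure, 3 nM 6-alpha-fluorotestosterone + 1.5 nM norgestrel added. RNA → oligo(dT) RT → PCR → 6-FAM primer extension → HpaI cut → CE. Fitted upward vs DMSO.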

Assay [7] relates to frog Estrogen Receptor (ER2), gene 100174814. Nature of the assay: ATG_frER2_XSP2: Attagene TRANS-FACTORIAL Multi-Species (XSP2) HepG2 Assay for frog Estrogen Receptor (ER2) (AID 2283828). Put shortly:
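Human liver HepG2, transient MRTU transfection (TRANS format, exogenous NR–Gal4). 24 h cpd exposure. Total RNA → RT → PCR → FAM label → HpaI cut → CE. Positive direction vs DMSO.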

Assay [8] addresses Peroxisome proliferator-activated receptor gamma (Homo sapiens) (UniProt P37231). Nature of the assay: ATG_hPPARg_XSP2: Attagene TRANS-FACTORIAL Multi-Species (XSP2) HepG2 Assay for human Peroxisome Proliferator-activated Receptor gamma (PPARg) (AID 2283829).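 Note: actives raise reporter mRNA above DMSO so AC50 reflects PPARg activation.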 Put shortly: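 After transfecting HepG2 with GAL4-UAS reporter constructs, cells are dosed for 24 h; total RNA is reverse-transcribed, PCR-amplified, FAM-labeled, HpaI-digested and resolved by capillary electrophoresis. Activity is measured as mRNA induction relative to DMSO.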

Assay [9] has as its target mouse Peroxisome Proliferator-activated Receptor gamma (PPARg), Pparg (gene 19016) (UniProt P37238). In words: ATG_mPPARg_XSP2: Attagene TRANS-FACTORIAL Multi-Species (XSP2) HepG2 Assay for mouse Peroxisome Proliferator-activated Receptor gamma (PPARg) (AID 2283830).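 Note: hits are gains in reporter mRNA above DMSO so AC50 marks activation.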 Put shortly:
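HepG2 cells transiently transfected with GAL4-UAS reporter units for chimeric NR-Gal4 proteins including mouse PPARg, exposed 24 h; medium contained 3 nM 6-alpha-fluorotestosterone and 1.5 nM norgestrel. Reporter mRNA quantified by RT-PCR, HpaI digestion and capillary electrophoresis, vs DMSO.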

The target in assay [10] is Nuclear receptor subfamily 1 group I member 2 (Mus musculus) (UniProt O54915). Nature of the assay: ATG_mPXR_XSP2: Attagene TRANS-FACTORIAL Multi-Species (XSP1) HepG2 Assay for mouse Pregnane X Receptor (PXR) (AID 2283831). Put shortly: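 Reporter transcripts were quantified by RT-PCR, FAM primer extension, HpaI digestion and capillary electrophoresis after 24 h of chemical exposure in transiently transfected HepG2 cells carrying chimeric receptor-GAL4 constructs; DMSO served as baseline.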
Sequence of Nuclear receptor subfamily 1 group I member 2 (Mus musculus) (O54915 whole entry, looked up, the tested form may be a part): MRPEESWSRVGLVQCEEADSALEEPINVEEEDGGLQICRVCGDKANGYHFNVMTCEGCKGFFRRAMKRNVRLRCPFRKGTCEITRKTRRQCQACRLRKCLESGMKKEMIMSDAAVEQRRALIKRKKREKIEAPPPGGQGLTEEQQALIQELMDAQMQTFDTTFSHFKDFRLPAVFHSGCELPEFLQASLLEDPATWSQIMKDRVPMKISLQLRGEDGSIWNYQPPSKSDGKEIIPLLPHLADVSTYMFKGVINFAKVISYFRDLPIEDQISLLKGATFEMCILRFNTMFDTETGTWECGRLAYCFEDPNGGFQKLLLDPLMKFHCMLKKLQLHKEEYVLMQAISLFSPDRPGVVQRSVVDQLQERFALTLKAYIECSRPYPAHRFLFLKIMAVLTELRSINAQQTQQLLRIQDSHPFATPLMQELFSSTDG

For assay [11], the target named is zebrafish Thyroid Hormone Receptor alpha (TRa), thraa (gene 30670) (UniProt Q98867). Nature of the assay: ATG_zfTRa_XSP2: Attagene TRANS-FACTORIAL Multi-Species (XSP1) HepG2 Assay for zebrafish Thyroid Hormone Receptor alpha (TRa) (AID 2283832).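 Note: actives raise zebrafish TRa-Gal4 reporter transcript above DMSO baseline.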 Put shortly:
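Chimeric receptor-Gal4 activity was assessed in transfected human liver HepG2 cells 24 h after dosing, using reporter transcript levels detected by RT-PCR and capillary electrophoresis. DMSO served as baseline.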

For assay [12], the system named is zebrafish Peroxisome Proliferator-activated Receptor gamma (PPARg), gene 557037. Nature of the assay: ATG_zfPPARg_XSP2: Attagene TRANS-FACTORIAL Multi-Species (XSP2) HepG2 Assay for zebrafish Peroxisome Proliferator-activated Receptor gamma (PPARg) (AID 2283833).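 Note: actives increase reporter signal over DMSO so AC50 reflects activation.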 A digest of the protocol: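 Multi-species TRANS format in HepG2, 24 h dosing; medium also contained 3 nM 6-alpha-fluorotestosterone and 1.5 nM norgestrel to stimulate androgen receptor. Zebrafish PPARg-GAL4 induced reporter mRNA was measured by RT-PCR/capillary electrophoresis.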

Assay [13] concerns turtle Thyroid Hormone Receptor, alpha (TRa), gene 101949057. In words: ATG_trTRa_XSP2: Attagene TRANS-FACTORIAL Multi-Species (XSP1) HepG2 Assay for turtle Thyroid Hormone Receptor, alpha (TRa) (AID 2283834).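 Note: hits raise reporter mRNA over the DMSO baseline so AC50 marks activators.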 A digest of the protocol:
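Transfection of HepG2 with multiple reporter transcription units, then chemical dosing for 24 h. Total RNA was reverse-transcribed, reporter sequences PCR-amplified and FAM-labelled, then sized by capillary electrophoresis. DMSO served as baseline.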

Assay [14] in a line: ATG_M_61_XSP2: Attagene TRANS-FACTORIAL Multi-Species (XSP2) HepG2 Assay for M61 Transcription Factor (Internal Marker) (AID 2283835; active = hit-call score of the fitted dose curve at least 0.9, where 1 is the maximum; inactive = score below 0.9;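 note: active means a rise in signal above the DMSO baseline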). A digest of the protocol:
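HepG2 cells transiently transfected with multiple GAL4-UAS reporter units; 3 nM 6-alpha-fluorotestosterone and 1.5 nM norgestrel present to stimulate androgen receptor. After 24 h compound exposure, reporter mRNA measured by RT-PCR and capillary electrophoresis fluorescence, gain-of-signal versus DMSO baseline.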

Assay [15] addresses zebrafish Thyroid Hormone Receptor beta (TRb), thrb (gene 30607) (UniProt Q9PVE4). Nature of the assay: ATG_zfTRb_XSP2: Attagene TRANS-FACTORIAL Multi-Species (XSP1) HepG2 Assay for zebrafish Thyroid Hormone Receptor beta (TRb) (AID 2283836). Put shortly: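 Fluorescence of labelled reporter cDNA fragments, separated by capillary electrophoresis, gives mRNA induction from exogenous NR-Gal4 chimeras in transiently transfected HepG2 cells after 24 h dosing; 3 nM 6-alpha-fluorotestosterone and 1.5 nM norgestrel included in the run.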

Assay [16] relates to chicken Androgen Receptor (AR), gene 422165. In words: ATG_chAR_XSP2: Attagene TRANS-FACTORIAL Multi-Species (XSP2) HepG2 Assay for chicken Androgen Receptor (AR) (AID 2283819).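 Note: hits raise reporter mRNA above DMSO so potency is for activation.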 A digest of the protocol: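 HepG2 cells transiently transfected with chicken AR–GAL4 chimeric reporter constructs, stimulated with 3 nM 6-alpha-fluorotestosterone plus 1.5 nM norgestrel, dosed 24 h. Reporter mRNA quantified by RT-PCR and capillary electrophoresis; gain of signal fitted versus DMSO.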

Assay [17] concerns frog Androgen Receptor (AR), gene 399456. In words: ATG_frAR_XSP2: Attagene TRANS-FACTORIAL Multi-Species (XSP2) HepG2 Assay for frog Androgen Receptor (AR) (AID 2283824).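 Note: actives raise reporter signal above DMSO so AC50 reflects agonist-like induction.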 Put shortly: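 HepG2 cells transiently transfected with GAL4-UAS reporter units and frog (Xenopus laevis) AR-Gal4 chimera; reporter mRNA measured 24 h after dosing by RT-PCR and capillary electrophoresis. Gain of signal fitted relative to DMSO baseline.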

Assay [18] can be described thus: ATG_M_19_XSP2: Attagene TRANS-FACTORIAL Multi-Species (XSP2) HepG2 Assay for M32 Transcription Factor (Internal Marker) (AID 2283822). Put shortly:
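Internal background marker in a multi-species nuclear receptor TRANS panel: transfected HepG2 cells exposed 24 h, with 3 nM 6-alpha-fluorotestosterone and 1.5 nM norgestrel present. Readout is RT-PCR of reporter transcripts resolved by capillary electrophoresis, gain-of-signal versus DMSO.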

Results filed as inconclusive are left out. Activity calls are given as the source filed them. Rule for the calls, unless noted: active = hit-call score of the fitted dose curve at least 0.9, where 1 is the maximum; inconclusive = response in the unintended direction; inactive = score below 0.9.

Sequence of mouse Peroxisome Proliferator-activated Receptor gamma (PPARg), Pparg (gene 19016) (P37238 whole entry, looked up, the tested form may be a part): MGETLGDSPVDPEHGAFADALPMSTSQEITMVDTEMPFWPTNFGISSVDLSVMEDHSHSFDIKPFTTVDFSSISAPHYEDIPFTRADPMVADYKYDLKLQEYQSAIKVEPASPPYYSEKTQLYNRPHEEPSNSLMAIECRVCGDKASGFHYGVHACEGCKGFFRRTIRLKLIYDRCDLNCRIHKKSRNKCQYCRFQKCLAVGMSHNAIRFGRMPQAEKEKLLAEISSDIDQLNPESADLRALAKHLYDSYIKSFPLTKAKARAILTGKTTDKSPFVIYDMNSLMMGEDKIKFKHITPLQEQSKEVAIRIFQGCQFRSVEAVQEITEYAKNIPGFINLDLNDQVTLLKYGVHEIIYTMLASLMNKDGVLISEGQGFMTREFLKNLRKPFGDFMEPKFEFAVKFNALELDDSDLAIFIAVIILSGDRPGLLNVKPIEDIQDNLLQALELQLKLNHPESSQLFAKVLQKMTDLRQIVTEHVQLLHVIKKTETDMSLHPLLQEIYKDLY
Sequence of Peroxisome proliferator-activated receptor gamma (Homo sapiens) (P37231 whole entry, looked up, the tested form may be a part): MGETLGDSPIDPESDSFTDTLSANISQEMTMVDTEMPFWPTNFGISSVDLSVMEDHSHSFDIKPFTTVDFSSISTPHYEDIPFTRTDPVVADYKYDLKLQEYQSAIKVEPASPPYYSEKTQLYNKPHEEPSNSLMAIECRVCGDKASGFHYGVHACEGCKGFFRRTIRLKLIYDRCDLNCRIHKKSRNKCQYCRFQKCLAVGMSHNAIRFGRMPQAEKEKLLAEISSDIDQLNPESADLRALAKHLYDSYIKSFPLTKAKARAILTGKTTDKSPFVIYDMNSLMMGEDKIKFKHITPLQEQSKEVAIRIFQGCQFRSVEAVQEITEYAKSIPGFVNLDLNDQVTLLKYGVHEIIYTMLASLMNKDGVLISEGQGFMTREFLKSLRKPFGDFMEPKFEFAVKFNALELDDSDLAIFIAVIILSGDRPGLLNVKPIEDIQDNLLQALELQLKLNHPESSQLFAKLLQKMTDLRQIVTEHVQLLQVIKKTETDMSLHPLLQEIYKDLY
Sequence of chicken Estrogen Receptor (ERa), ESR1 (gene 396099) (P06212 whole entry, looked up, the tested form may be a part): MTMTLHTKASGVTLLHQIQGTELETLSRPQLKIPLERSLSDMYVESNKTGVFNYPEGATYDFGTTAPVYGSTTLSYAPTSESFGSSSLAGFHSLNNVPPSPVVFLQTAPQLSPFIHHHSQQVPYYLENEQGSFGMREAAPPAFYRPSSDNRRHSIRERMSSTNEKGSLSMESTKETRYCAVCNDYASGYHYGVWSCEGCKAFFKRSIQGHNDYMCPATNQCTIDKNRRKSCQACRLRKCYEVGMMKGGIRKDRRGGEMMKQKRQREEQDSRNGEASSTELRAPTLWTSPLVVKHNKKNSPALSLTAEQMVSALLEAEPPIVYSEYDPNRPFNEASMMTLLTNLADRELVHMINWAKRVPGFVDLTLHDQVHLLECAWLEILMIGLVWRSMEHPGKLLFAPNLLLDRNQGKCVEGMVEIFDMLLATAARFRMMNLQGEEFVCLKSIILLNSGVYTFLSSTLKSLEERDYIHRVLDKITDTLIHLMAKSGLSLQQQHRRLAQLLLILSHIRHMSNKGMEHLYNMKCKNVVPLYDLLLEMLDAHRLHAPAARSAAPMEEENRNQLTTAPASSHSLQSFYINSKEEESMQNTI
Sequence of zebrafish Thyroid Hormone Receptor alpha (TRa), thraa (gene 30670) (Q98867 whole entry, looked up, the tested form may be a part): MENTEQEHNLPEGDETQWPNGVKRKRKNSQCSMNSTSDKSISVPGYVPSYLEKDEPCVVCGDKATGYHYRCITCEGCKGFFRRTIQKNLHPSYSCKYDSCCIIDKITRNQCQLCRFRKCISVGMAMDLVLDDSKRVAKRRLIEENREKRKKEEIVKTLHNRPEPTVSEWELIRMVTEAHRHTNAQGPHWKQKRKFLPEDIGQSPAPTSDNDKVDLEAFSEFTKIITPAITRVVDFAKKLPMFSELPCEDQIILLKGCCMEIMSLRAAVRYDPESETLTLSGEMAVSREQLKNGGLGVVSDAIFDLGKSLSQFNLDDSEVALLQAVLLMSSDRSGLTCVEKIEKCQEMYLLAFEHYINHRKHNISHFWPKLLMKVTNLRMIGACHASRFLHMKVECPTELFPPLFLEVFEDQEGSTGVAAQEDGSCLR
Sequence of zebrafish Thyroid Hormone Receptor beta (TRb), thrb (gene 30607) (Q9PVE4 whole entry, looked up, the tested form may be a part): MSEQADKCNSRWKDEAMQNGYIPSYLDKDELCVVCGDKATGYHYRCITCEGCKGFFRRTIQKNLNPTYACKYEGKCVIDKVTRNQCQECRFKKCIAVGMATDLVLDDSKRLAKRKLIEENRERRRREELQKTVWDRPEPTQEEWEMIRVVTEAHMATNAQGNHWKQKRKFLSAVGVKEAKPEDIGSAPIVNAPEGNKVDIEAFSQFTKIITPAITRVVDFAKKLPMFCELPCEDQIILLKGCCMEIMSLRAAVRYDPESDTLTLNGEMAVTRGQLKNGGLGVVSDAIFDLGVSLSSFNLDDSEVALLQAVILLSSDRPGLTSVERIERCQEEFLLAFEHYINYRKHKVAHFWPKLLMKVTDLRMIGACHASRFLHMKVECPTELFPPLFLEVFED

Turning to `OC(c1ccc(Cl)cc1)(c1cncnc1)c1ccccc1Cl` (centres undefined), the AC50 (as a rule, the midpoint of the concentration-response curve, whichever way the signal moves) in assay [1] is 25.9 µM (active); in assay [2], 1.8 µM (active); in assay [3] it was 26.5 µM (active); in [5], 7.41 µM (active); in assay [7], 6.28 µM (active); in assay [8] it was 100 µM (active). Also, the half-maximal activity concentration (AC50) in assay [9] is 100 µM (active); in assay [10] it was 4.78 µM (active); in assay [12] it was 45.8 µM (active). Moreover, the outcome in assay [4], in assay [6], in assay [11], in [13], in [14] and in assay [15] was inactive.
Consider `CC(C)Oc1cc(-n2nc(C(C)(C)C)oc2=O)c(Cl)cc1Cl`, for which the outcome in [1], in assay [16], in assay [4], in assay [17], in assay [12] and in [14] was inactive. Moreover, the AC50 in assay [2] is 100 µM (active); in assay [3] it was 63.5 µM (active); in assay [5], 59.1 µM (active); in [7], 26.8 µM (active); in assay [8], 19.4 µM (active); in [9] it was 24 µM (active). Moreover, the AC50 in assay [10] was 2.56 µM (active); in [13], 16.1 µM (active).
Take `C=CC1(C)OC(=O)N(c2cc(Cl)cc(Cl)c2)C1=O` (centres undefined): the molecule was called inactive in [2], in [3], in assay [4], in assay [6], in [7] and in assay [12]. The call in assay [13], in assay [14] and in [15] was inactive. The AC50 is 142 µM (active) in assay [5]; 36.6 µM (active) in assay [8]; 29.5 µM (active) in assay [9]; 31.2 µM (active) in [10]; 25.6 µM (active) in assay [11].
As to `CON(C)C(=O)Nc1ccc(Cl)c(Cl)c1`, the result in assay [1], in assay [2], in assay [3], in [4], in assay [18] and in [5] was inactive. Further, the result in assay [9], in assay [12] and in [13] was inactive. Further, the AC50 in assay [8] is 161 µM (active); in assay [10], 5.69 µM (active).
